Screening results: PubChem, several laboratories
In the library only some 12% were active in any assay of this set; here they are far more common.
WT yeast gro inh – growth inhibition of WT yeast, mitochondrial fusion screen. mitochondrial fusion phenotypic screen, WT strain. inhibition, % at 10 µM. actives 2.1% (n = 190,000). AID 1362; in the data active means inhibition above about 58%; tested in S. cerevisiae
ROMK mod – human ROMK K+ channel modulation, primary screen; actives 2% (n = 130,000); AID 1918; B-score at 10 µM; Tet-inducible ROMK, thallium flux fluorescence; actives lie on both sides; P48048;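 active means signal ratio slope over the read window, or its plate-corrected B-score, at least 3 SD from the plate mean, either direction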;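 further: B-score of the F/F0 ratio slope over 7 to 12 s after thallium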
Target sequence (P48048 whole entry, looked up): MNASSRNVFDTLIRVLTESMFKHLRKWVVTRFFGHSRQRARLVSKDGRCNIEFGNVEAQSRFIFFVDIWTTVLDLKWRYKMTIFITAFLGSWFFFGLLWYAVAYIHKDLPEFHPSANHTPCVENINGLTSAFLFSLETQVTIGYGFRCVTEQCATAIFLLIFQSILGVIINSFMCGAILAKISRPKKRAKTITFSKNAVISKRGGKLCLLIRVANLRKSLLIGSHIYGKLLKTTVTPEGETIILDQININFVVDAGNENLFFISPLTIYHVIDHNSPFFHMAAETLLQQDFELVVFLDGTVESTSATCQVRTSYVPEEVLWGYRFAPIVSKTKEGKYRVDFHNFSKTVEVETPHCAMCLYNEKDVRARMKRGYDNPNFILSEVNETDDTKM
Cl transport mod – modulators of human KCC2 chloride dependent transport. Q9H2X9. KCC2 cells, thallium flux FluoZin-2 fluorescence. B-score of Tl+ flux slope (higher = more flux/activation; lower = inhibition) at 10 µM. actives 2.2% (n = 190,000). AID 1456;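 active means thallium flux slope and its plate-corrected score both differing from the plate sample mean at a set confidence after two filtering rounds, in either direction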;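 further: slope of fluorescence scaled to starting intensity during 10 to 20 s after thallium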
INS promoter inh – TRM-6 insulin promoter activity inhibition; TRM-6 cells (human fetal islet line), insulin promoter-eGFP reporter, imaging; reporter expression induced with tamoxifen; inhibition, % at 2 µM; actives 0.9% (n = 130,000);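 active means inhibition above the mean plus 3 SD, with well images judged a real hit on visual review, cut at about 60% in these data, passing the limit was not always enough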
Insulin prom up – MIN6 insulin promoter up-regulation | MIN6 insulin promoter-GFP reporter, high-content imaging; stronger effect = higher value | z-score at 5 µM | actives 0.3% (n = 190,000) | AID 1625;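 active means z-score above 3 at 5 µM with at least 500 cells counted in the well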
L major viab – inhibitors of Leishmania major promastigote growth | Leishmania major promastigotes, resazurin fluorescence viability | inhibition, % at 10 µM | actives 9% (n = 200,000) | AID 1063; in the data active means inhibition above about 50%;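 further: promastigotes grown with compound for 44 hours at 28 °C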
Starred values were filed as active, the others as inactive.

How did CCC(=O)OCCNc1cc(SCCC(=O)OC)c2nonc2c1[N+](=O)[O-] do in these assays?
WT yeast gro inh: 2.2; ROMK mod: 1.03; Cl transport mod: 1.1; INS promoter inh: 29.0; Insulin prom up: 0.71; L major viab: 14.1

What do the screens show for `CCSc1nn2c(=O)c3ccccc3nc2s1`?
WT yeast gro inh: 3.7; ROMK mod: -0.646; Cl transport mod: 1.05; INS promoter inh: -103.4; Insulin prom up: 0.33; L major viab: -1.6

Results for CCc1ccc(NC(=O)c2cc3c(C)nc4ccccc4c3o2)cc1 ?
WT yeast gro inh: 62.6*; ROMK mod: 1.24; Cl transport mod: -0.0701; INS promoter inh: 40.0; Insulin prom up: -0.34; L major viab: -1.1

Results for CNC(=O)[C@@H]1C[C@H]1[C@@H](NC(=O)OCc1ccccc1)c1ccccc1 ?
WT yeast gro inh: -7.8; ROMK mod: 0.0555; Cl transport mod: 0.0762; INS promoter inh: -255.0; Insulin prom up: 1.1; L major viab: -4.0

Results for O=C(N/C(=C/c1cccc([N+](=O)[O-])c1)C(=O)N1CCCCC1)c1cccs1 ?
WT yeast gro inh: -6.0; ROMK mod: 0.228; Cl transport mod: -0.658; INS promoter inh: 23.7; Insulin prom up: 1; L major viab: 90.4*

How did CCOC(=O)C(Oc1ccc2c(-c3ccccc3)cc(=O)oc2c1C)c1ccccc1 (stereo not given) do in these assays?
WT yeast gro inh: 13.2; Cl transport mod: -0.482; Insulin prom up: 0; L major viab: 100.2*

Results for Cc1ccc(C(O)(C(=O)NN(C(=O)c2ccccc2)c2ccccc2)c2ccc(C)cc2)cc1 ?
WT yeast gro inh: 3.9; Cl transport mod: -0.112; INS promoter inh: -7.9; Insulin prom up: -0.28; L major viab: 32.3

What do the screens show for `CS(=O)(=O)N(CC(=O)N/N=C/c1cccc2c1OCCO2)c1ccccc1Br`?
WT yeast gro inh: 9.0; Cl transport mod: 0.0353; INS promoter inh: 11.5; Insulin prom up: -0.36; L major viab: -1.6

What do the screens show for `CCCc1nc2ccc(NC(C)=O)cc2c(=O)n1Cc1ccc(Cl)cc1`?
WT yeast gro inh: -10.9; Cl transport mod: 0.841; INS promoter inh: 33.3; L major viab: 83.1*

Results for CC(C)CC(=O)NC(=S)N(Cc1ccccc1)Cc1ccccc1 ?
WT yeast gro inh: 64.2*; ROMK mod: 0.19; Cl transport mod: 49.3*; INS promoter inh: -29.4; Insulin prom up: -0.8; L major viab: 18.9

How did C=CCSc1nnc(CC(OC)OC)n1-c1ccccc1 do in these assays?
WT yeast gro inh: 2.8; ROMK mod: 0.608; Cl transport mod: 1.02; INS promoter inh: 36.4; Insulin prom up: 0.59; L major viab: -4.6

What do the screens show for `CCCN(CCC)S(=O)(=O)c1ccc(C(=O)N2CCCc3ccccc32)cc1`?
WT yeast gro inh: 5.4; INS promoter inh: 10.0; Insulin prom up: -1.53; L major viab: 63.5*

How did COc1ccc(NC(=O)CSc2nc3ccccc3c(=O)n2CCCN2CCCCC2)c(OC)c1 do in these assays?
WT yeast gro inh: 0.4; ROMK mod: -2.69; INS promoter inh: 0.0; Insulin prom up: 1.74; L major viab: 100.4*

What do the screens show for `Brc1ccc2[nH]c3c(c2c1)CCC3`?
Cl transport mod: 0.126; Insulin prom up: -0.09

How did O=S(=O)(/C=C/c1ccccc1)N1CCN(c2nc(-c3cccnc3)nc3ccccc23)CC1 do in these assays?
WT yeast gro inh: 14.6; ROMK mod: -0.0259; Cl transport mod: -0.851; INS promoter inh: -36.8; Insulin prom up: -1.09; L major viab: 52.5*

What do the screens show for `CCOC(=O)c1c(NC(=O)CSc2ncccn2)sc2c1CCN(Cc1ccccc1)C2`?
WT yeast gro inh: 32.0; ROMK mod: -1.84; Cl transport mod: -0.178; INS promoter inh: -38.9; Insulin prom up: -0.74; L major viab: 99.1*

What do the screens show for `CN(C)C(C)(C)C#CCCCCC#CC(C)(C)N(C)C`?
WT yeast gro inh: -26.2; Cl transport mod: 0.521; INS promoter inh: 70.7*; L major viab: -2.4

What do the screens show for `Cc1[nH]c(=O)[nH]c(=O)c1S(=O)(=O)NCC12CC3CC(CC(C3)C1)C2`?
WT yeast gro inh: 17.7; ROMK mod: 0.28; Cl transport mod: 0.363; INS promoter inh: 0.0; Insulin prom up: -0.83; L major viab: -8.9

What do the screens show for `O=C(O)c1ccc(/C=C2\SC(=Nc3ccccc3)N(c3ccccc3)C2=O)cc1`?
WT yeast gro inh: -12.5; ROMK mod: 0.585; Cl transport mod: -1.53; INS promoter inh: 28.6; Insulin prom up: 0; L major viab: 2.5

How did COc1ccc(C2CC(c3cccc(C)c3)n3nc(N)nc3N2)cc1 (stereo not given) do in these assays?
WT yeast gro inh: 7.8; Cl transport mod: 0.426; Insulin prom up: -0.35; L major viab: 86.0*

Results for COCCN(C(=O)CSc1nnc(-c2ccccc2C)n1C)c1c(N)n(Cc2ccccc2)c(=O)[nH]c1=O ?
WT yeast gro inh: 5.1; ROMK mod: 0.0184; Cl transport mod: 0.099; INS promoter inh: 14.3; Insulin prom up: 0.02; L major viab: -6.7

What do the screens show for `COc1ccc(CNCC(O)(c2ccccc2)c2ccc(Cl)cc2)cc1` (stereo not given)?
WT yeast gro inh: -6.5; Cl transport mod: -0.113; Insulin prom up: 0.38; L major viab: 18.3

Results for CCNC(=S)NNC(=O)c1cc(-c2cccnc2)nc2ccccc12 ?
WT yeast gro inh: 3.0; Cl transport mod: -1.26; INS promoter inh: 14.3; Insulin prom up: -0.39; L major viab: 1.5

Results for CCC(C)NC(=O)CCSCCC(=O)NC(C)CC (stereo not given) ?
WT yeast gro inh: -11.1; Cl transport mod: 0.42; INS promoter inh: 26.7; Insulin prom up: 0.31; L major viab: 2.5

Results for CCOC(=O)c1c(Cl)c(C)nn1-c1nc(OC)cc(OC)n1 ?
WT yeast gro inh: 14.1; ROMK mod: 0.595; Cl transport mod: -0.211; Insulin prom up: -0.19; L major viab: -6.5

How did CCOC(=O)Cc1c(C)c2c(O)cc(O)cc2oc1=O do in these assays?
ROMK mod: -1.17; INS promoter inh: 14.8; Insulin prom up: -0.11; L major viab: -6.4

How did Cc1ccc(C)c(Nc2c([N+](=O)[O-])cc(C(=O)N3CC(=O)Nc4ccccc43)cc2[N+](=O)[O-])c1 do in these assays?
WT yeast gro inh: -4.6; ROMK mod: 1.23; Cl transport mod: -0.6; INS promoter inh: -25.0; Insulin prom up: -0.01; L major viab: 96.5*

Results for CCC(CC)NCc1ccc2c(c1)c1ccccc1n2CC ?
WT yeast gro inh: 47.8; ROMK mod: -1.36; Cl transport mod: 1.26; INS promoter inh: -73.3; Insulin prom up: -0.65; L major viab: 95.5*

Results for CN(CC(=O)N1CCCc2c1c(=O)oc1ccc(O)cc21)Cc1ccccc1 ?
WT yeast gro inh: -1.7; ROMK mod: -0.0538; Cl transport mod: 0.186; INS promoter inh: 1.6; Insulin prom up: -0.1; L major viab: -5.8

What do the screens show for `CCOc1ccccc1C(C(=O)NCCOC)N(CCOC)C(=O)Cn1nnc2ccccc21` (stereo not given)?
WT yeast gro inh: 8.9; ROMK mod: 0.279; Cl transport mod: 0.426; Insulin prom up: -0.27; L major viab: -4.5

What do the screens show for `CCCc1sc(N)nc1-c1ccc(Cl)cc1`?
WT yeast gro inh: 69.0*; Cl transport mod: -1.86; Insulin prom up: -1.24; L major viab: 20.7

Results for CC(C)[C@H](Nc1ccc(S(=O)(=O)N2CCOCC2)cc1[N+](=O)[O-])C(=O)OCC(N)=O ?
WT yeast gro inh: -5.5; ROMK mod: 0.377; Cl transport mod: 0.228; INS promoter inh: -23.1; Insulin prom up: -0.04; L major viab: 51.2*

What do the screens show for `O=C(NCCc1c[nH]c2ccccc12)c1ccc(S(=O)(=O)NCc2ccco2)cc1`?
WT yeast gro inh: -0.4; Insulin prom up: -0.13; L major viab: 9.7
